Compound activity from PubChem.
Sampled rows, rich in hits. Any-hit rate of the full collection: about 1.1%.
HTR5A ag ctr: HTR5A agonism, opioid heterodimer counter-screen; HTR5A agonist assay, luminescence, cell-based; activation, % at 9.3 µM; hit rate 0.61% among 340,000; AID 504692; in the data active = activation mostly above about 9.5%, no sharp cut-off; inactive = mostly below about 7.6%;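 note: 0% = cells with vehicle only and 100% = reference agonist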
Target sequence (P47898 whole entry, looked up): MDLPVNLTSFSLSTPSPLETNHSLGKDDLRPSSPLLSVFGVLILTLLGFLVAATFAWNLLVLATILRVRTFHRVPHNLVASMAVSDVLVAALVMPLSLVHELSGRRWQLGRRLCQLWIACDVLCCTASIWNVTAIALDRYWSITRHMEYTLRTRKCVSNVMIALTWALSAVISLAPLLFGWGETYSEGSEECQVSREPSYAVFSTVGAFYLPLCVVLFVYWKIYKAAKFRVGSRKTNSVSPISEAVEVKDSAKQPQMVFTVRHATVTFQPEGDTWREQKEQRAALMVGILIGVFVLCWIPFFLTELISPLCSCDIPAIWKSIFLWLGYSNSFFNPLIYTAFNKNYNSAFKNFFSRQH
HTR5A inv ctr: counter-screen for OPRM1-OPRD1 inverse agonists: human HTR5A inverse agonism; inhibition, % at 9.3 µM; hit rate 0.083% among 340,000; HTR5A cell line, luminescence; in the data active = inhibition mostly above about 23%, no sharp cut-off; inactive = mostly below about 18%;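 note: 0% = cells with DMSO and 100% = no-cell wells with DMSO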
OPRM1-OPRD1 ag: OPRM1-OPRD1 heterodimerization agonism; P35372+P41143; activation, % at 9.3 µM; hit rate 0.3% among 340,000; cells, luminescence; in the data active = activation above about 18%;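 note: 0% = vehicle-treated cells and 100% = reference agonist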
OPRM1-OPRD1 inv: inverse agonist of human OPRM1-OPRD1 heterodimerization; P35372+P41143; cell-based MOR-DOR heterodimer luminescence, inverse agonism; inhibition, % at 9.3 µM; hit rate 0.21% among 340,000; AID 504357; in the data active = inhibition above about 22%, passing the limit was not always enough;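 note: 0% = cells with DMSO and 100% = wells without cells with DMSO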
MOR-DOR inv conf: confirmation of human OPRM1-OPRD1 heterodimerization inverse agonists | hit rate 20% among 580 | shares compounds with OPRM1-OPRD1 inv | cells expressing OPRM1/OPRD1 heterodimer, luminescence | inhibition, % at 9.3 µM; in the data active = inhibition above about 32%;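 note: 0% = cells with DMSO and 100% = wells lacking cells with DMSO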
HTR5A inv count: counter-screen for OPRM1-OPRD1 inverse agonists: human HTR5A inverse agonism | shares compounds with OPRM1-OPRD1 inv | HTR5A-expressing cells, luminescence | inhibition, % at 9.3 µM | 580 tested, under 10 active | AID 504914; call rule not given here;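 note: 0% = cells with DMSO and 100% = no-cell wells with DMSO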
Numbers without * were called inactive; i = inactive; . = no result shown.

SMILES	HTR5A ag ctr	HTR5A inv ctr	OPRM1-OPRD1 ag	OPRM1-OPRD1 inv	MOR-DOR inv conf	HTR5A inv count
CN1C(=O)C(O)(CC(=O)c2ccccc2O)c2cc(Br)ccc21 (configuration not stated)	-1	3	-13	68*	-153	-34
O=C1C(=O)N(CNc2cccnc2)c2ccccc21	0	9	-10	51*	14	6
CNc1ccccc1C(=O)OCC(=O)c1ccc(F)cc1	-5	15	-4	19	.	.
COc1ccc(C(=O)NCC(=O)OCC(=O)N2CCc3ccccc32)cc1	-1	1	-1	6	.	.
CC1(C)CC(=O)C(C2(O)C(=O)Nc3ccccc32)CO1 (configuration not stated)	-8	22*	-11	55*	-110	-63
Cc1ccc(N/N=C/c2cccnc2)cc1	1	-3	-10	52*	-237	-17
Cc1ccc(NC(=O)Nc2sc(=S)n(C)c2C)cc1	8	8	-2	11	.	.
Cc1ccc(/C=C/c2nnc(-c3cccs3)o2)cc1	-6	13	5	-33	.	.
C[C@@H]1CN([C@@H](C)CO)C(=O)c2cc(NS(C)(=O)=O)ccc2O[C@@H]1CN(C)Cc1ccc(C(F)(F)F)cc1	-2	6	-1	8	.	.
Cc1nn(-c2ccccc2)c(N)c1N=Nc1ccccc1	0	-13	3	-15	.	.
Cc1noc(C)c1CSc1nnc(-c2cccnc2)n1C1CCCCC1C (configuration not stated)	5	-1	-2	13	.	.
O=C(O)c1ccccc1C(=O)NNc1ccc(Cl)cc1	0	-10	-7	39*	9	-10
CC(C)C(=O)NCCc1nc2ccccc2n1CCCOc1ccc(Cl)cc1	-4	12	0	-1	.	.
O=C(NNc1ncc(C(F)(F)F)cc1Cl)c1ccc(Cl)c(Cl)c1	2	-4	-3	15	.	.
CC(C)c1ccc(-c2nnn(CCC#N)n2)cc1	0	-1	-3	16	.	.
COc1ccc(S(=O)(=O)NNc2nc(C)cc(C)n2)cc1Br	0	1	-6	31*	-2	-8
CCOc1ccc(CNC23CN4CN(CN(C4)C2)C3)cc1	2	-5	-3	16*	28	9
O=C(COC(=O)c1ccccn1)c1cccc(Br)c1	-2	17	-7	37*	14	9
CCOC(=O)c1[nH]c(C)c(C(=O)OCc2ccccc2F)c1C	12	-32	8	-44	.	.
COc1ccc(N(/N=C2\Sc3ccccc3C2=O)C(C)=O)cc1	-9	23	-11	70*	-26	5
CN1CCN(Cc2nc3ccccc3c(=O)n2Cc2nc(-c3ccccc3F)cs2)CC1	10	-34	4	-20	.	.
Cc1nc2c3ccccc3n(CC(=O)c3ccc(F)cc3)c(=O)n2n1	-8	24	-6	31*	i	-19
Cc1cc(=O)oc2cc(NC(=O)Cc3ccccc3[N+](=O)[O-])ccc12	0	1	-1	7	.	.
CC1(C)C(c2ccccc2)=NC(c2ccc(Br)cc2)N1O (configuration not stated)	0	36	-9	46*	12	5
O=C1C(=O)N(c2ccc(O)cc2)C(c2ccccc2[N+](=O)[O-])/C1=C(\O)c1ccccc1 (configuration not stated)	-2	5	-1	7	.	.
SMILES	HTR5A ag ctr	HTR5A inv ctr	OPRM1-OPRD1 ag	OPRM1-OPRD1 inv	MOR-DOR inv conf	HTR5A inv count
CC(NC(=O)COc1ccccc1Cl)c1ccccc1 (configuration not stated)	1	-3	1	-6	.	.
CC1(C)CC(=O)C2=C(C1)Nc1ccccc1NC2c1cc(Cl)ccc1O (configuration not stated)	2	-5	-8	42*	-428	-12
Cc1ccc(C(=O)COC(=O)CN2C(=O)C3C4CCC(C4)C3C2=O)cc1[N+](=O)[O-] (configuration not stated)	-6	23	-9	53*	-32	5
Cc1ccc(C(=O)COC(=O)CCN2C(=O)C3C4C=CC(C5CC45)C3C2=O)cc1 (configuration not stated)	-1	9	0	-2	.	.
Cc1ccc(Cl)c2c1NC(=O)C2=O	-4	23	-19	86*	74*	9
CSC1=C(C#N)C(c2ccccc2C)C(C#N)=C(N)N1 (configuration not stated)	-2	7	-8	38*	29	-1
FC(F)(F)c1cnc(NNC(=S)Nc2ccccc2Cl)c(Cl)c1	-9	29	-8	43*	44*	35
COc1cc(C)c(NC(=O)COc2cccc3c2OC(C)(C)C3)cc1OC	6	-14	-1	4	.	.
COc1ccc(C2CC(O)(c3ccccc3)Oc3c(C)ccc(C)c32)cc1 (configuration not stated)	17	-16	7	-37	.	.
COc1ccc(S(=O)(=O)Nc2c(C)n(C)n(-c3ccccc3)c2=O)c(Cl)c1Cl	-2	6	-6	31*	-180	1
CN1C(=O)C(O)(C2COC(C)(C)CC2=O)c2ccccc21 (configuration not stated)	-2	5	-8	32*	10	-1
COc1ccc(N2C(=O)c3ccccc3NC2c2ccc(OC)c(CSc3ccccn3)c2)cc1 (configuration not stated)	1	12	8	-48	.	.
O=C1C2=C(c3ccccc31)[N+](=O)C1CCCCC1N2[O-] (configuration not stated)	2	17	-13	56*	3	2
Cc1ccc(C)c(S(=O)(=O)NCc2cccnc2)c1	-3	-27	-2	11	.	.
CC(=O)N1CCN(c2nnc(-c3ccccc3)c3ccccc23)CC1	1	-5	-1	5	.	.
O=C(C[n+]1ccccc1)NNc1ccccc1	0	-21	-6	33*	24	-16
Cc1ccc(NC(=O)COC(=O)c2ccc(C)c(S(=O)(=O)N3CCOCC3)c2)cc1	-6	24	0	-1	.	.
COc1ccccc1NC(=S)N(Cc1cccs1)C1CCCC1	0	0	1	-2	.	.
C/C(=N/Nc1ccc(C(=O)c2c(C)cc3ccccn23)cc1[N+](=O)[O-])c1ccc(O)cc1	-3	11	-3	17	.	.
O=C(COC(=O)C1CCC1)NC(=O)c1ccccc1	1	-2	-1	7	.	.
O=C(NC(=S)Nc1ccccc1O)c1cccnc1	-3	10	-7	35*	23	-9
COc1ccc(-c2cn3c(C)c(C(=O)Nc4ccncc4)sc3n2)cc1	3	-24	1	-6	.	.
Cc1cccc(NC(=S)NC(=O)c2ccco2)n1	-3	-14	-3	22*	-35	-90
COc1ccc(OC)c(NC(=O)COC(=O)c2ccc(OC)c(S(=O)(=O)N3CCOCC3)c2)c1	5	-13	0	-1	.	.
O=C(CN1C(=O)C2CC=CCC2C1=O)OCC(=O)c1ccc(Cl)c([N+](=O)[O-])c1 (configuration not stated)	-5	38*	-16	89*	59*	21
